This passage reports growth inhibition results from PubChem BioAssay (NCI).

Test [1] can be described thus: NCI Yeast Anticancer Drug Screen. Data for the rad50 strain (AID 155).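 Also: 0% = growth of vehicle-only cultures of the same strain.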 As to conditions: S. cerevisiae rad50 strain growth inhibition, active compounds read high; at 50.0 µM unless noted. The method, boiled down:
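Relative growth inhibition (compound vs vehicle) was measured in yeast with a defined repair-gene alteration.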

A short description of test [2]: NCI Yeast Anticancer Drug Screen. Data for the mec2-1 strain (AID 157). As to conditions: S. cerevisiae mec2-1 strain, active compounds read high; at 50.0 µM unless noted. The method, boiled down:
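Using mec2-1 yeast: add compound, measure growth, express inhibition versus vehicle-treated cultures.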

Test [3] in a line: NCI Yeast Anticancer Drug Screen. Data for the sgs1 mgt1 strain (AID 161).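 Also: 0% = growth of cultures given vehicle only.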 The conditions noted are these: S. cerevisiae sgs1 mgt1 strain, active compounds read high; at 50.0 µM unless noted. A digest of the protocol:
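Compounds are added to genetically altered yeast, and growth is compared with cultures given vehicle alone to give percent inhibition.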

The nature of test [4]: NCI Yeast Anticancer Drug Screen. Data for the cln2 rad14 strain (AID 165).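 Also: 0% = growth equal to vehicle treated cultures.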 As to conditions: S. cerevisiae cln2 rad14 strain, active compounds read high; at 50.0 µM unless noted. A digest of the protocol:
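Yeast strain cln2 rad14, bearing defects in cell cycle control and DNA repair, serves as the test system; values reflect growth inhibition compared with vehicle.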

A short description of test [5]: NCI Yeast Anticancer Drug Screen. Data for the bub3 strain (AID 167). The conditions noted are these: S. cerevisiae bub3 mutant strain, active compounds read high; at 50.0 µM unless noted. A digest of the protocol: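 Screening used yeast with an engineered genetic alteration affecting cell cycle control. Compound-exposed cultures were compared with vehicle cultures, and reduced growth was taken as inhibition.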

Test [6] can be described thus: NCI Yeast Anticancer Drug Screen. Data for the mlh1 rad18 strain (AID 175). As to conditions: S. cerevisiae mlh1 rad18 strain growth inhibition, active compounds read high; at 50.0 µM unless noted. A digest of the protocol: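 Steps: expose repair-defective yeast to compound; measure growth; express inhibition against vehicle-treated controls.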

Structures are written as SMILES. The panel holds about 79,000 compounds, 15% with a hit somewhere; the sample as a whole holds those more often. A number with no mark means an inactive call. The source made the active and inactive calls. Rule as the data show it: active = growth inhibition above about 70%; inactive = the rest. Where a SMILES comes first, the peptide text is derived from it.

For the molecule `O=C(O)CSc1nc2ccccc2[nH]1`, the growth inhibition was 3.5% in test [1]; 1.55% in test [2]; -36% in test [3]; -13.9% in test [4]; -35.4% in test [5]; 10% in test [6].

In the case of `CCOC(=O)CSCC(=O)OCC`, the growth inhibition in test [1] is 3.6%; in test [2], -9%; in test [3] it was -17.2%; in test [4], 8.45%; in test [5], -9.4%; in test [6] it was -4.65%.

As for `CCOC(=O)CCC(Br)(Br)Br`, the growth inhibition is 10% in test [1]; 16% in test [2]; 1.7% in test [3]; 12.8% in test [4]; 4.6% in test [5]; 10.2% in test [6].

`CC(=O)Nc1c(N)c2ccccc2c2ccccc12`: the growth inhibition was -4.2% in test [1]; -13.9% in test [2]; -22.7% in test [3]; 1.75% in test [4]; -4.5% in test [5]; -12.2% in test [6].

With `Cc1ccc(Cl)cc1NC(=O)Nc1ccccc1Cl`, the growth inhibition in test [1] was 11.5%; in test [2], 12.2%; in test [3], 6.05%; in test [4], -12.2%; in test [5], 8.85%; in test [6], -11%.

As to `Cc1c2cc[n+](C)cc2c(C)c2c1oc1ccccc12`, the growth inhibition in test [1] was 82.5% (active); in test [2] it was 62.1%; in test [3], 78.8% (active); in test [4], 55.9%; in test [5], 75.1% (active); in test [6], -38%.

Take `Cc1cc(C2=NCC(C)(C)S2)ccc1O`: the growth inhibition was 15.2% in test [1]; 7.8% in test [2]; 8.9% in test [3]; 10.2% in test [4]; 25% in test [5]; 29.5% in test [6].

On to `O=C(CCC(=O)Nc1ccc(Cl)c(Cl)c1)Cc1nc2ccccc2o1`, for which the growth inhibition in test [1] is -8.25%; in test [2], -24.4%; in test [3] it was -11.2%; in test [4], 18.6%; in test [5] it was -13.7%; in test [6] it was 1.1%.

As to `Cc1ccccc1N=C(N)N`, the growth inhibition in test [1] is 4.3%; in test [2], 2.5%; in test [3], -1.35%; in test [4], -3.3%; in test [5] it was -0.2%; in test [6], -1.95%.

With `CCn1c(CCCc2nc3c([nH]2)c(=O)n(C)c(=O)n3C)nc2c1c(=O)n(C)c(=O)n2C`, the growth inhibition in test [1] is 6.65%; in test [2] it was -38.8%; in test [3], -45.1%; in test [4] it was 33.2%; in test [5] it was -40.7%; in test [6] it was -15.3%.

For `CC(=O)NC1=NC(=O)/C(=C/c2ccccc2Cl)N1C`, the growth inhibition in test [1] is -45.7%; in test [2] it was -53.8%; in test [3], -10.9%; in test [4], 8%; in test [5], -8.85%; in test [6], 28.6%.

`Cc1ccc(C(C)C)c(Oc2cc(C)ccc2C(C)C)c1`: the growth inhibition in test [1] is -17.9%; in test [2], 7.1%; in test [3], -6.8%; in test [4] it was -37.8%; in test [5], -17.5%; in test [6], -19.8%.

On to `CCCCCC(=O)CC(=O)C(CC)CC`, for which the growth inhibition is 16.4% in test [1]; 12.9% in test [2]; -1.55% in test [3]; 1.35% in test [4]; 6.5% in test [5]; 12.9% in test [6].

On to `Cc1nc2c(c(=O)[nH]1)C(c1ccccc1)C(C)(C)O2` (stereo not given), for which the growth inhibition in test [1] was 3.6%; in test [2], -23.3%; in test [3] it was -3.6%; in test [4], -4.5%; in test [5], 6.15%; in test [6], 6.85%.

Take `CC(C)(C)OC(=O)NNS(=O)(=O)CCC(NC(=O)OCc1ccccc1)C(=O)OCc1ccccc1` (stereo not given): the growth inhibition is 46.7% in test [1]; 93.2% (active) in test [2]; 51.1% in test [3]; 86.5% (active) in test [4]; 94.5% (active) in test [5]; 95.6% (active) in test [6].

For the molecule `Cc1ccnc(NC#N)n1`, the growth inhibition in test [1] is 14.8%; in test [2], 13.6%; in test [3], 21.6%; in test [4], 19.1%; in test [5], 19.4%; in test [6], 14.8%.

As to `O=C1c2ccccc2C(=Cc2cccc([N+](=O)[O-])c2)c2ccccc21`, the growth inhibition was 15.6% in test [1]; 18.4% in test [2]; -6.35% in test [3]; 9.75% in test [4]; 4.2% in test [5]; 0.6% in test [6].

Take `ClC(Cl)CN(Cc1ccccc1)c1ncc[nH]1`: the growth inhibition in test [1] is 22.5%; in test [2], 6.25%; in test [3], 28%; in test [4], -59.2%; in test [5], 8.05%; in test [6] it was 17.6%.

As for `CCOC(=O)C(C)(c1[nH]c2ccccc2c1C)c1[nH]c2ccccc2c1C`, the growth inhibition was -0.55% in test [1]; -6.2% in test [2]; -14.2% in test [3]; -1.4% in test [4]; -14.6% in test [5]; -5.7% in test [6].

`CNC(=O)CNC(=O)C(NC(=O)CNC(=O)C1CCCN1C(=O)C(C)NC(=O)C(NC(C)=O)C(C)C)C(C)C` (stereo not given) (Ac-VAPGVG-NHMe; configuration not given here): the growth inhibition in test [1] was 0.3%; in test [2], -13.9%; in test [3], 3.55%; in test [4], -6.6%; in test [5] it was -11.7%; in test [6], -4.75%.
